GLP1R ag = agonists of human GLP-1 receptor | P43220 | HEK293 GLP-1R CRE-luciferase, luminescence, 4-6 h; cells express a hypersensitive GLP-1R form | Potency, µM (doses to about 45.6 µM), without a hit: top-dose activation, actives largely listed as activators | 380,000 tested, 0.007% active; also: % of control where 0% means no effect
Target sequence (P43220 whole entry, looked up): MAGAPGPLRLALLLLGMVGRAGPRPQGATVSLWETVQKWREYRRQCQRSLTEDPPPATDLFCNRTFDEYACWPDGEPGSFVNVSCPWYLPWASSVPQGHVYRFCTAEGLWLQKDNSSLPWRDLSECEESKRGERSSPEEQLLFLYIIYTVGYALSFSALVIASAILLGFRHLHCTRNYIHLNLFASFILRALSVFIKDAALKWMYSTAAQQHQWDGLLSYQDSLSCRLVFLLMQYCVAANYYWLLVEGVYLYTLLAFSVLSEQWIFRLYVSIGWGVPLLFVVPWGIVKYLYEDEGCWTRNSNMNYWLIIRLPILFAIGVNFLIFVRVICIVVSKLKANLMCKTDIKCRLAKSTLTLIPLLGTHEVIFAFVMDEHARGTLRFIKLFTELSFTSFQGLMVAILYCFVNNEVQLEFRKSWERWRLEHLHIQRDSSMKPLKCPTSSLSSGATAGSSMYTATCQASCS
Mito fusion yeast = mitochondrial division inhibition or fusion activation; Potency, µM (top dose mostly 46.1 µM), without a hit: top-dose growth rescue (activation), actives largely listed as activators; S. cerevisiae fusion-defective mutant growth rescue, CellTiterGlo 48 h; AID 485298; 320,000 tested, 0.23% active; also: % of control where 0% means no effect; nearly all actives have a fitted effect of over 45% in size
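S. cerevisiae fusion-defective temperature-sensitive mutants (e.g. fzo1-1, mgm1-5) grown 48 h at 37C in YPEG (ethanol/glycerol non-fermentable) medium with 23 nl compound per well; growth rescue read as CellTiterGlo luminescence.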
GLP-1R inv ag = inverse agonists of human GLP-1 receptor. Potency, µM (top dose mostly 38.3 µM), inactives show at the highest dose activity change, negative = inhibition, actives largely listed as inhibitors. HEK293 GLP-1R CRE-luciferase, luminescence, 24 h; GLP-1R form is constitutively active. P43220. 410,000 tested, 1.6% active; also: % is scaled to controls: 0 for no effect and ±100 for the full control effect; nearly all actives have a fitted effect of over 55% in size
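Cells are plated, allowed 12 hours at 37 deg C, then treated with compounds for 24 hr before luciferase detection reagent is added and luminescence is read after 12 min at room temperature. The HEK293 line carries constitutively active GLP-1R with a cAMP-responsive reporter.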
HEK293 tox = cytotoxicity counter-screen for GLP-1 receptor inverse agonists | HEK293 cAMP-luciferase reporter cells, luminescence, 24 h | 410,000 tested, 0.13% active | Potency, µM (highest dose often 38.3 µM), for the others: top-dose activity change, negative = inhibition, usual class: inhibitors | AID 624418;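 also: loss of luciferase light is scored as toxicity; % is scaled to controls: 0 for no effect and ±100 for the full control effect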
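To flag toxic compounds, the library was rerun on cells for 24 hr at 37 deg C and 5% CO2. Viability-linked luminescence was captured 12 min after adding luciferase detection reagent.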
BRCA1 expr act = increases BRCA1 expression. MCF7-BRCA1-FFLuc reporter, luminescence, 48 h; response scale: scaled: vehicle 0%, 10 µM genistein 100%. AID 624202. 380,000 tested, 1.1% active. Potency, µM (titrated, usually from 46.1 µM), inactives show at the highest dose activation, usual class: activators; also: nearly all actives have a fitted effect of over 80% in size
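Compounds are tested at multiple concentrations on MCF7 BRCA1-luciferase reporter cells seeded at 2000 per well; after 48 h, a single luminescence end-point is taken and curves fitted to the normalized data.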
The depositor's hits bear a star; ? = inconclusive; . = no result shown; ! = not confirmed by another sample; [ ] = remark or other dose. Only some compounds are listed: those with a hit (about 2.8% of all), similar ones and a draw of the others. Calls follow the shape of the dose curve; as a rule, active = well fitted curve in the direction sought with a large enough effect; inconclusive = small, poorly fitted or top-dose-only effect, or another doubt; inactive = no such curve, though single readings can be large; an effect the other way counts as inactive or inconclusive. Potency is read from the fitted curve at half-maximal effect.

SMILES	GLP1R ag	Mito fusion yeast	GLP-1R inv ag	HEK293 tox	BRCA1 expr act
N#CC1(c2ccccc2)CCN(C2CC(=O)N(c3ccc(F)cc3)C2=O)CC1 (stereo unspecified)	-2%	-8%	3%	0%	17%
CN(C)C(=O)Oc1ccc(OCc2nc3ccccc3[nH]2)cc1	-27%	-11%	7.1µM*	16%	-32%
CC(C)=CCOc1c2occc2cc2ccc(=O)oc12	?	16µM*!	18%	9%	-12%
Cc1ccc(C)c(CN2CCC(CNC(=O)Nc3ccc(Br)cc3F)CC2)c1	10%	-37%	7.1µM*	?	-48%
CC(C)COP(=O)(OCC(C)C)C(Nc1ccccc1)c1ccccc1 (stereo unspecified)	5%	15%	11µM*	?	-22%
Fc1ccc(C(OCCN2CCCC2)c2ccc(F)cc2)cc1	-5%	-14%	?	-9%	-12%
CC1=CC(=O)OC2CC3OC4C[C@@H](C)C5OC6CC7O[C@]8(C)C/C=C\C9OC%10CC%11OC(CC(C)CO)CC(O)[C@]%11(C)OC%10CC9OC8C[C@]7(C)O[C@]6(C)CCC5OC4C[C@]3(C)OC12 (stereo partly specified)	-6%	-2%	17%	.	4%
N#CC1=C(N)C2=CCCC[C@H]2[C@H](c2ccccc2)C1(C#N)C#N	-38%	24%	4.5µM*	85%	-30%
Fc1ccc(C(OCCN2CCCC2)c2ccc(Br)cc2)cc1 (stereo unspecified)	3%	-11%	5.6µM*	?	-43%
CC(=O)OC12COC1CC(O)C1(C)C(=O)C(O)C3=C(C)C(O)CC(O)(C(OC(=O)c4ccccc4)C21)C3(C)C (stereo unspecified)	2%	.	-38%	?	-72%
C=C(CN(C)C)C(=O)c1ccc(C)cc1C	-13%	.	?	10µM*	-93%
O=C(NC(c1ccc(F)cc1)c1ccc2ccccc2n1)C1CCN(CCOc2ccc(Cl)cc2)CC1 (stereo unspecified)	-6%	.	6.3µM*	?	-38%
COc1cccc2c1C(=O)c1c(O)c3c(c(O)c1C2=O)CC(O)(C(C)=NO)CC3OC1CC(N)C(O)C(C)O1 (stereo unspecified)	-5%	.	10µM*	11µM*	-76%
CCOC(=O)[C@]12Cc3cc(OC)ccc3[C@H]1N(C)C(=O)c1ccccc12	-3%	.	20%	5%	-4%
CCN(CC)P(=O)(/C=C(\Cl)c1ccccc1)/C=C(\Cl)c1ccccc1	2%	-2%	0%	-1%	-20%
Fc1ccc(C(OCCN2CCN(CCCc3ccccc3)CC2)c2ccc(F)cc2)cc1	-1%	-65%	.	.	-63%
COc1ccc(-n2c(O)c(/C=C3\C=Nc4ccc(Br)cc43)c(=O)[nH]c2=O)c(OC)c1	-3%	-4%	5%	-16%	-51%
COC1=CC2[C@@H]3Cc4ccc(OC)c(O)c4[C@]2(CCN3C)CC1=O (stereo partly specified)	-1%	.	1%	4%	4%
COc1ccc(C2CN(C)CC2C(=O)c2ccc(C)cc2)cc1Cl (stereo unspecified)	12%	11%	10µM*	-4%	-28%
Cc1cccc(N2CCc3c2nc2ccccc2c3N)c1	3%	7%	?	?	-15%
COc1ccc(C[C@@H]2c3cc(O)c(OC)cc3CCN2C)cc1O	-1%	-4%	-1%	1%	16%
COc1ccc(C(=O)Oc2c(Sc3ccccc3)c(C)nn2-c2ccccc2)c(OC)c1	.	.	13µM*	?	.
CN1CCN(Cc2nnc3n2-c2ccc(Cl)cc2C(c2ccccc2)=NC3)CC1	5%	-6%	-15%	15%	-6%
CSc1ccccc1C(=O)C1CCCN(Cc2cccc(C)n2)C1 (stereo unspecified)	4%	-4%	11µM*	?	-32%
COc1cccc(NC(=O)CN(C)C(=O)c2ccccc2OCC(=O)Nc2cccc(C(F)(F)F)c2)c1	-31%	0%	?	?	-26%
SMILES	GLP1R ag	Mito fusion yeast	GLP-1R inv ag	HEK293 tox	BRCA1 expr act
CC12CCC(=O)C=C1CCC1C2CCC2(C)C(O)CCC12 (stereo unspecified)	5%	13%	21%	5%	-10%
Cn1c(=O)[nH]c(=O)c2c1nc([N+](=O)[O-])n2Cc1ccccc1	-5%	-10%	?	10µM*	-81%
Cn1cc([N+](=O)[O-])c(C(=O)Nc2ccc3c(C(F)(F)F)cc(=O)oc3c2)n1	14%	-3%	187%	-16%	-11%
COC(=O)C1=C(c2cc3ccccc3s2)C[C@@H]2CC[C@H]1N2C(=O)NC1CC1	-5%	.	-30%	-7%	-8%
CN1CC(C(=O)c2ccc(Cl)cc2)C(c2ccc(Cl)cc2Cl)C1 (stereo unspecified)	9%	-42%	8.9µM*	-26%	-39%
N#Cc1ccccc1Cn1cc(C(=O)C2CC2)c2ccccc21	11%	10%	?	1%	-23%
CCOC(=O)C1CCCN(Cc2ccc(-c3ccccc3)cc2)C1 (stereo unspecified)	-4%	0%	?	4%	0%
CC(C)c1ccc(Oc2cccc3c2S(=O)(=O)N(C2CCCC2)CC(COCc2ccccc2)O3)cc1 (stereo unspecified)	6%	.	5.6µM*	-1%	-9%
Cc1cccc(-n2c(O)c(C=NCc3cccnc3)c(=O)[nH]c2=O)c1C	15%	-2%	1%	-5%	13%
CCOc1cccc(=NC2CCCCC2)c2c(C)n(C)c(C)c12	-14%	0%	10µM*	?	-73%
CC(C)(C)N(NC(=O)c1ccccc1)C(=O)c1ccccc1	-4%	1%	2%	3%	3%
CCCCCCOc1ccc(CN2CCN(C)CC2)cc1	-10%	-10%	3.2µM*	4%	-13%
NP(=O)(OCC(F)(F)F)Oc1ccccc1 (stereo unspecified)	0%	.	0%	2%	0%
c1ccc(CCCN2CCN(CCOC(c3ccccc3)c3ccccc3)CC2)cc1	3%	7.3µM*	?	?	-10%
O=C(Nc1ccccc1Cl)c1ccccc1Oc1ccc(C(F)(F)F)cc1[N+](=O)[O-]	-43%	-16%	7.1µM*	?	-35%
CCOC(=O)[C@]12Cc3cc(Cl)ccc3[C@H]1N(C1CCCCC1)C(=O)c1ccccc12	-26%	.	4.5µM*	?	-73%
c1ccc(CCc2ccc3n2Cc2cnnn2-c2ccccc2-3)cc1	1%	.	11µM*	-1%	-24%
CC(=O)Nc1cccc(C(=O)/C=C/c2ccc(Br)cc2)c1	-37%	14µM*	?	?	-100%
O=C(Cc1ccccc1)OCCNC(=O)c1cccnc1	-5%	-1%	0%	1%	-4%
CCCCCN1C(C(=O)c2ccccc2)=C(NC(=O)c2ccc(OC)c(OC)c2)c2ccccc2S1(=O)=O	.	.	10µM*	84%	.
